# In the supplement of paper PMC8975748:
# Where a name gives a salt, the structure may show the parent alone. ± gives the standard deviation of the averaged measurements.
# Tests used:
# [1] = tested on: Saccharomyces cerevisiae BY4741 SeMeCo community; test: mean cell size (pixel area) (pixels); higher = larger cells; details: 10 µM; 24 h; SM minimal medium
# In short: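 Harmony analysis of automated confocal images of paraformaldehyde-fixed yeast gave the mean cell pixel area per well. The yeast was a Saccharomyces cerevisiae BY4741 community carrying four plasmids, each with a fluorescent marker and each complementing one auxotrophy, incubated for 24 h in SM medium containing drug at a final 10 µM in 384-well plates. Results are averaged over 3 replicates. Same SeMeCo high-content imaging drug screen: Selleck FDA-approved drugs at 10 µM, 24 h in SM medium, 384-well plates, 3 replicates.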
# [2] = tested on: Saccharomyces cerevisiae BY4741 SeMeCo community; test: z-score of prototroph abundance vs DMSO median; higher = larger share of this subpopulation than in DMSO controls; details: 10 µM; 24 h; SM minimal medium; subpopulation (auxotrophy): Prototroph
# In short: (§1)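 Subpopulation abundance was reported as a z-score against the median of vehicle wells. The Saccharomyces cerevisiae BY4741 community, carrying four plasmids that each restored one auxotrophy and encoded a distinct fluorescent protein, was grown 24 h in minimal SM medium in 384-well plates holding library drugs at 10 µM final. Cells were paraformaldehyde-fixed and imaged by automated confocal microscopy, with single-auxotroph fluorescent strains used for thresholds and autofluorescence correction.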
# [3] = tested on: Saccharomyces cerevisiae BY4741 SeMeCo community; test: z-score of subpopulation abundance vs DMSO median, subpopulation auxotrophic for M; higher = larger share of this subpopulation than in DMSO controls; details: 10 µM; 24 h; SM minimal medium; subpopulation (auxotrophy): M
# In short: as §1
# [4] = tested on: Saccharomyces cerevisiae BY4741 SeMeCo community; test: z-score of subpopulation abundance vs DMSO median, subpopulation auxotrophic for L; higher = larger share of this subpopulation than in DMSO controls; details: 10 µM; 24 h; SM minimal medium; subpopulation (auxotrophy): L
# In short: as §1
# [5] = tested on: Saccharomyces cerevisiae BY4741 SeMeCo community; test: z-score of subpopulation abundance vs DMSO median, subpopulation auxotrophic for LU; higher = larger share of this subpopulation than in DMSO controls; details: 10 µM; 24 h; SM minimal medium; subpopulation (auxotrophy): LU
# In short: as §1
# [6] = tested on: Saccharomyces cerevisiae BY4741 SeMeCo community; test: z-score of subpopulation abundance vs DMSO median, subpopulation auxotrophic for LM; higher = larger share of this subpopulation than in DMSO controls; details: 10 µM; 24 h; SM minimal medium; subpopulation (auxotrophy): LM
# In short: as §1
# [7] = tested on: Saccharomyces cerevisiae BY4741 SeMeCo community; test: z-score of subpopulation abundance vs DMSO median, subpopulation auxotrophic for HM; higher = larger share of this subpopulation than in DMSO controls; details: 10 µM; 24 h; SM minimal medium; subpopulation (auxotrophy): HM
# In short: as §1
# [8] = tested on: Saccharomyces cerevisiae BY4741 SeMeCo community; test: z-score of subpopulation abundance vs DMSO median, subpopulation auxotrophic for HU; higher = larger share of this subpopulation than in DMSO controls; details: 10 µM; 24 h; SM minimal medium; subpopulation (auxotrophy): HU
# In short: as §1
# [9] = tested on: Saccharomyces cerevisiae BY4741 SeMeCo community; test: z-score of subpopulation abundance vs DMSO median, subpopulation auxotrophic for UM; higher = larger share of this subpopulation than in DMSO controls; details: 10 µM; 24 h; SM minimal medium; subpopulation (auxotrophy): UM
# In short: as §1
# [10] = tested on: Saccharomyces cerevisiae BY4741 SeMeCo community; test: z-score of subpopulation abundance vs DMSO median, subpopulation auxotrophic for HL; higher = larger share of this subpopulation than in DMSO controls; details: 10 µM; 24 h; SM minimal medium; subpopulation (auxotrophy): HL
# In short: as §1
# [11] = tested on: Saccharomyces cerevisiae BY4741 SeMeCo community; test: z-score of subpopulation abundance vs DMSO median, subpopulation auxotrophic for HLU; higher = larger share of this subpopulation than in DMSO controls; details: 10 µM; 24 h; SM minimal medium; subpopulation (auxotrophy): HLU
# In short: as §1
# [12] = tested on: Saccharomyces cerevisiae BY4741 SeMeCo community; test: z-score of subpopulation abundance vs DMSO median, subpopulation auxotrophic for HUM; higher = larger share of this subpopulation than in DMSO controls; details: 10 µM; 24 h; SM minimal medium; subpopulation (auxotrophy): HUM
# In short: as §1
# [13] = tested on: Saccharomyces cerevisiae BY4741 SeMeCo community; test: z-score of subpopulation abundance vs DMSO median, subpopulation auxotrophic for LUM; higher = larger share of this subpopulation than in DMSO controls; details: 10 µM; 24 h; SM minimal medium; subpopulation (auxotrophy): LUM
# In short: as §1
# [14] = tested on: Saccharomyces cerevisiae BY4741 SeMeCo community; test: z-score of subpopulation abundance vs DMSO median, subpopulation auxotrophic for HLUM; higher = larger share of this subpopulation than in DMSO controls; details: 10 µM; 24 h; SM minimal medium; subpopulation (auxotrophy): HLUM
# In short: as §1
# [15] = tested on: Saccharomyces cerevisiae BY4741 SeMeCo community; test: z-score of subpopulation abundance vs DMSO median, subpopulation auxotrophic for U; higher = larger share of this subpopulation than in DMSO controls; details: 10 µM; 24 h; SM minimal medium; subpopulation (auxotrophy): U
# In short: as §1
# [16] = tested on: Saccharomyces cerevisiae BY4741 SeMeCo community; test: z-score of subpopulation abundance vs DMSO median, subpopulation auxotrophic for H; higher = larger share of this subpopulation than in DMSO controls; details: 10 µM; 24 h; SM minimal medium; subpopulation (auxotrophy): H
# In short: as §1
# [17] = tested on: Saccharomyces cerevisiae BY4741 SeMeCo community; test: z-score of subpopulation abundance vs DMSO median, subpopulation auxotrophic for HLM; higher = larger share of this subpopulation than in DMSO controls; details: 10 µM; 24 h; SM minimal medium; subpopulation (auxotrophy): HLM
# In short: as §1
Structure (SMILES),mean cell size [1],z-score of prototroph abundance [2],z-score of subpopulation abundance [3],z-score of subpopulation abundance [4],z-score of subpopulation abundance [5],z-score of subpopulation abundance [6],z-score of subpopulation abundance [7],z-score of subpopulation abundance [8],z-score of subpopulation abundance [9],z-score of subpopulation abundance [10],z-score of subpopulation abundance [11],z-score of subpopulation abundance [12],z-score of subpopulation abundance [13],z-score of subpopulation abundance [14],z-score of subpopulation abundance [15],z-score of subpopulation abundance [16],z-score of subpopulation abundance [17]
CN(Cc1cnc2nc(N)nc(N)c2n1)c1ccc(C(=O)N[C@@H](CCC(=O)O)C(=O)O)cc1 [Methotrexate disodium],15.01 ± 0.07,0.74,-6.18,-0.58,-3.33,-1.46,1.68,-1.36,-5.52,10.8,0.91,-2.01,-1.74,19.8,,,
CCN1CCC[C@H]1CNC(=O)c1cc(S(N)(=O)=O)ccc1OC [Levosulpiride],12.5 ± 0.17,0.49,-0.33,-0.4,0.1,-0.65,-0.96,-0.27,,-0.21,-1.02,0.24,0.3,-0.54,0.41,-0.73,
CCc1nc(N)nc(N)c1-c1ccc(Cl)cc1 [Pyrimethamine],12.3 ± 0.38,0.23,-0.13,-0.63,-0.16,0.19,-0.27,-0.29,-0.1,-0.25,0,0.42,0.49,-0.2,,-0.47,
COc1ccc2cc(C(=O)O)ccc2c1 [6-Methoxy-2-naphthoic acid],13.4 ± 0.15,,-2.65,0.27,-1.63,-1.51,0.22,-0.63,-3.74,,0.62,-1.83,-0.89,1.63,-1.91,,
CCCc1nn(C)c2c(=O)[nH]c(-c3cc(S(=O)(=O)N4CCN(C)CC4)ccc3OCC)nc12 [Sildenafil],11.4 ± 0.3,1.69,-1.17,-1.03,-0.5,-0.52,-0.93,0.7,,-1.43,-0.35,-0.61,-0.21,,-0.11,-2.48,
CC(=O)NO [Acetohydroxamic acid],12.5 ± 0.15,-0.09,-0.27,1.33,-0.13,0.84,0.32,-0.11,-0.03,0.57,0.42,0.08,1.04,,-0.68,0.14,
Clc1ccc(COC(Cn2ccnc2)c2ccc(Cl)cc2Cl)c(Cl)c1 (stereo not drawn) [Miconazole Nitrate],12.3 ± 0.19,,-6.38,-2.76,-0.2,-3.18,0.3,,1.18,,11.6,6.7,0.15,9.42,3.11,29.9,
CC(C)n1c(/C=C/C(O)CC(O)CC(=O)O)c(-c2ccc(F)cc2)c2ccccc21 (stereo not drawn) [Fluvastatin Sodium],12.1 ± 0.16,-11,6.6,,1.08,-0.26,17.4,7.53,8.31,7.24,4.2,12.8,4.75,14,0.84,6.45,21.3
COC(=O)C1=C(C)NC(C)=C(C(=O)OC(C)(C)CN(C)CCC(c2ccccc2)c2ccccc2)C1c1cccc([N+](=O)[O-])c1 (stereo not drawn) [Lercanidipine hydrochloride],12.3 ± 0.19,-0.42,0.32,1.4,-0.32,,2.19,-0.84,-1.34,1.84,0.32,0.37,0.24,-0.22,,2.45,
COc1ccnc(C[S+]([O-])c2nc3cc(-n4cccc4)ccc3[nH]2)c1C (stereo not drawn) [Ilaprazole],12.6 ± 0.45,-0.51,-0.98,,0,0.85,0.96,-0.45,,,0.92,-1.45,-0.52,0.68,-1.42,,1.1
Cc1ccc(Cl)c(Nc2ccccc2C(=O)O)c1Cl [Meclofenamate Sodium],12.7 ± 0.19,1.11,0.25,-0.25,-0.57,,,-0.21,-0.07,,-0.7,,-0.74,,,-0.35,
Cc1c(-c2ccc(O)cc2)n(Cc2ccc(OCCN3CCCCCC3)cc2)c2ccc(O)cc12 [Bazedoxifene Acetate],,-0.23,0.99,-0.2,0.06,-0.35,0.8,-1.12,0.36,-0.12,0.21,-0.26,0.65,-0.3,-0.25,0.29,
NC[C@@H]1O[C@H](O[C@H]2[C@@H](O)[C@H](O[C@@H]3[C@@H](O)[C@H](N)C[C@H](N)[C@H]3O[C@H]3O[C@H](CN)[C@@H](O)[C@H](O)[C@H]3N)O[C@@H]2CO)[C@H](N)[C@@H](O)[C@@H]1O [Neomycin sulfate],,0.99,-0.79,0.21,0.11,-0.12,-1.14,-0.31,,-0.31,-0.36,-1.64,-0.31,,0.07,,
O=C(O)c1ccccc1O [Salicylic acid],12.4 ± 0.14,0.79,-0.07,,-0.68,-0.74,0.33,-1,-0.89,-0.19,-0.57,-1.03,,-0.68,-0.01,,-1.09
CN[C@@H]1[C@@H](O)[C@@H](O[C@@H]2[C@@H](O)[C@H](O[C@H]3O[C@H](CN)[C@@H](O)[C@H](O)[C@H]3O)[C@@H](N)C[C@H]2NC(=O)[C@@H](O)CN)OC[C@]1(C)O [Isepamicin Sulphate],12.1 ± 0.21,-0.32,0,,-0.44,-0.22,-0.49,1.15,1.19,-1.07,-0.42,0.82,0.03,-0.09,1.4,,-0.7
